# How the values were obtained:
# Assay in all cases: DAPPL (digital affinity profiling via proximity ligation, sequencing); 10 mM Tris-HCl pH 7.5, 50 mM NaCl, 1 mM DTT, 4% glycerol, room temperature, 30 min; GST-TFs on glutathione beads, 16-mer random dsDNA library, 0.1% formaldehyde crosslink after washing; high values mean tight binding
# Conditions in all cases: protein: recombinant; tags: N-terminal GST; dsDNA, one strand shown
# [1] = biological target: T1, ELK1 (Homo sapiens, UniProt P19419 1-428)
# T1 sequence: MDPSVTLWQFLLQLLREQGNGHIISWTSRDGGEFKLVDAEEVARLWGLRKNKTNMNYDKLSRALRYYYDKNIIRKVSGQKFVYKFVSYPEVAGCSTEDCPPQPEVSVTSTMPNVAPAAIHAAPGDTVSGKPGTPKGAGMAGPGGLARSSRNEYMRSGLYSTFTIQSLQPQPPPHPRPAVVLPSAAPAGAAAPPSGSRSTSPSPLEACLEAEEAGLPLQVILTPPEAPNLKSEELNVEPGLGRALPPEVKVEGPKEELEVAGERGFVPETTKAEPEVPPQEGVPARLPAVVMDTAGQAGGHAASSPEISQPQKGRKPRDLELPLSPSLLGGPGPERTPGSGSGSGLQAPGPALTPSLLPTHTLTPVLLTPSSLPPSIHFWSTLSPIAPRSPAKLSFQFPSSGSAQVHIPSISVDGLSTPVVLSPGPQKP
# How it was run: (§1)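 Binding signal is each hexamer's read frequency for a factor divided by its frequency in the tag-only sample. The factors were GST-fused human transcription factors from yeast, captured on glutathione beads, DNA-barcoded and pooled with that sample. Pools were incubated with 200 nmole of a random double-stranded 16-mer DNA library in Tris/NaCl/DTT/glycerol buffer at room temperature for 30 min, then washed, crosslinked with 0.1% formaldehyde, proximity-ligated with BsaI/T4 ligase (1 h, 37 °C), PCR-amplified and sequenced on an Illumina NextSeq500.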
# [2] = biological target: T2, GABPA (Homo sapiens, UniProt Q06546 1-454)
# T2 sequence: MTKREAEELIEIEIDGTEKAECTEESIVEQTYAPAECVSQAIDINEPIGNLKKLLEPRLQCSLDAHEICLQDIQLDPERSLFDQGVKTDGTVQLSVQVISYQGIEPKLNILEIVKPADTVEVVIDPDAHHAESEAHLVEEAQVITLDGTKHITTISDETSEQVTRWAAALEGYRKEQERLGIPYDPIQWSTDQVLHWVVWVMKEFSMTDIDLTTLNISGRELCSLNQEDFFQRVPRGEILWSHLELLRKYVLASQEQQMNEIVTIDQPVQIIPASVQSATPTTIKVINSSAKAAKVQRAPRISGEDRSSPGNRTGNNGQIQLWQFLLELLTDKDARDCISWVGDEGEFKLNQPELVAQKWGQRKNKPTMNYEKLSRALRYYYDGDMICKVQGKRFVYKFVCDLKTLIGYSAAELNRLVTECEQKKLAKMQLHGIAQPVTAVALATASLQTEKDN
# How it was run: as §1
# [3] = biological target: T3, ERG (Homo sapiens, UniProt P11308 1-479)
# T3 sequence: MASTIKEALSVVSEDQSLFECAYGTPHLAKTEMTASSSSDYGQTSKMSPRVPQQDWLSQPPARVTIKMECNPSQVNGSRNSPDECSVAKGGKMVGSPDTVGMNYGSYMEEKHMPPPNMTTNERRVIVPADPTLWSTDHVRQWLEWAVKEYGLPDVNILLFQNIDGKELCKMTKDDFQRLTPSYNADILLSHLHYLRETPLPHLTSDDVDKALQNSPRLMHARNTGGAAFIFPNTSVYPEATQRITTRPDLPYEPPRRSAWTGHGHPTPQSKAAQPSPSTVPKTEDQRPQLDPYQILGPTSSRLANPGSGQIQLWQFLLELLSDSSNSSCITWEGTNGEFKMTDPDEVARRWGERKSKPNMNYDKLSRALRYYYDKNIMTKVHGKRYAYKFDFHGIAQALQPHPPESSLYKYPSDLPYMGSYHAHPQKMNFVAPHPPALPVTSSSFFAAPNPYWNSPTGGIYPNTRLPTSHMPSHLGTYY
# How it was run: as §1
# [4] = biological target: ELF1 (Homo sapiens, UniProt P32519 1-619)
# How it was run: as §1
# [5] = biological target: T4, EHF (Homo sapiens, UniProt Q9NZC4 1-300)
# T4 sequence: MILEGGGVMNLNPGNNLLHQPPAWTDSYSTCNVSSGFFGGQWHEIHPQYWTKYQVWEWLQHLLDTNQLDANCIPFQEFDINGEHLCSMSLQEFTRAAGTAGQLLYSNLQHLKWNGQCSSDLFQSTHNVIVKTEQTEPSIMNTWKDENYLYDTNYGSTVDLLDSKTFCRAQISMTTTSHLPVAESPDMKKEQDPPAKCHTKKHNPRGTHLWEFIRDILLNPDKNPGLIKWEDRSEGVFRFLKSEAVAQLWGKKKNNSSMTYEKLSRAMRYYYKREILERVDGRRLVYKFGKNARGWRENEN
# How it was run: as §1
# [6] = biological target: SPI1 (Homo sapiens, UniProt P17947 1-270)
# How it was run: as §1
# [7] = biological target: SPIB (Homo sapiens, UniProt Q01892 1-262)
# How it was run: as §1
# [8] = biological target: ETV5 (Homo sapiens, UniProt P41161 1-510)
# How it was run: as §1
# [9] = biological target: ELF4 (Homo sapiens, UniProt Q99607 1-663)
# How it was run: as §1
# [10] = biological target: T5, ELK4 (Homo sapiens, UniProt P28324-2 1-405)
# T5 sequence: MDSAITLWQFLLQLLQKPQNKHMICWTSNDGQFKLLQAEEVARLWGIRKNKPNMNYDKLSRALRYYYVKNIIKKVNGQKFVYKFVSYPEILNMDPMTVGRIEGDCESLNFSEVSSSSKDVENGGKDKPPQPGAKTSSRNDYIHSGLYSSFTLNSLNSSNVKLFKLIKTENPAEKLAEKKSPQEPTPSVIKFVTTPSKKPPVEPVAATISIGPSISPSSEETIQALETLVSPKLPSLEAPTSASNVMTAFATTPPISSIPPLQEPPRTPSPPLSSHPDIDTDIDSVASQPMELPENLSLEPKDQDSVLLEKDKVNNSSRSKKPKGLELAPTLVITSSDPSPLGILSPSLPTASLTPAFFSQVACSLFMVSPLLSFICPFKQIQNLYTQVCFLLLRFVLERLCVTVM
# How it was run: as §1
# [11] = biological target: T6, ELF3 (Homo sapiens, UniProt P78545 1-371)
# T6 sequence: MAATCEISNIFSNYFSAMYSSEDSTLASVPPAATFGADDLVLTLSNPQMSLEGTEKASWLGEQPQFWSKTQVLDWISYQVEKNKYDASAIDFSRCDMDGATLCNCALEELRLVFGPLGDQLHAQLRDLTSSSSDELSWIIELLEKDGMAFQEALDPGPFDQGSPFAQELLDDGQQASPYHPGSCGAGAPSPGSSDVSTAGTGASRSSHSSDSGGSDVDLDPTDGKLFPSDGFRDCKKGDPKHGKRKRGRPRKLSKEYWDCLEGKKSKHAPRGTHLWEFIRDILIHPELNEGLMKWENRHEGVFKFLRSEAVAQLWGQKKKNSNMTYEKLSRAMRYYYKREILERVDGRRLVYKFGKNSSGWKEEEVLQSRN
# How it was run: as §1
# [12] = biological target: ETV1 (Homo sapiens, UniProt P50549 1-477)
# How it was run: as §1
# [13] = biological target: T7, ERF (Homo sapiens, UniProt P50548 1-548)
# T7 sequence: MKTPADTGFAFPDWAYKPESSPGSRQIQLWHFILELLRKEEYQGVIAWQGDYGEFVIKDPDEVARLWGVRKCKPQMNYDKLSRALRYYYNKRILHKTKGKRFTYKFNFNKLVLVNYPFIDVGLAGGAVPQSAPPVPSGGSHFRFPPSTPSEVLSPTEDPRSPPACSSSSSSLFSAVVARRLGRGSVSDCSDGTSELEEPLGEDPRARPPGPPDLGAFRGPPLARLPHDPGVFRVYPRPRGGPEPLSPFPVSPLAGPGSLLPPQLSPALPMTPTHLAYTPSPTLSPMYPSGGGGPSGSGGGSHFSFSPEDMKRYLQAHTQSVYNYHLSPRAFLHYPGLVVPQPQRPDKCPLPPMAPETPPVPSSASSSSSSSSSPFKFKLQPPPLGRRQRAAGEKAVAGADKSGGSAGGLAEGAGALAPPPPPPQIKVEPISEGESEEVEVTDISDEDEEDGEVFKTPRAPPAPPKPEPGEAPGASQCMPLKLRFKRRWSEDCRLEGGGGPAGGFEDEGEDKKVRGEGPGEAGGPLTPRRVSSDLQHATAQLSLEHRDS
# How it was run: as §1
# [14] = biological target: T8, SPDEF (Homo sapiens, UniProt O95238 1-335)
# T8 sequence: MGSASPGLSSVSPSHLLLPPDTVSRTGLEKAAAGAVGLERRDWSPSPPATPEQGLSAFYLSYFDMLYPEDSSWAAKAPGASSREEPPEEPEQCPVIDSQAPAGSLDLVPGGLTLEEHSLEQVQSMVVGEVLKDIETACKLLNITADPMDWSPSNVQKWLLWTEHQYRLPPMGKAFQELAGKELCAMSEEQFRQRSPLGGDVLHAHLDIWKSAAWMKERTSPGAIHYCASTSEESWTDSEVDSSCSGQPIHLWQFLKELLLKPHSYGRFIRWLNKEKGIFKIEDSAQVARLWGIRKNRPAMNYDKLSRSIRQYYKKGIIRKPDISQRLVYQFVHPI
# How it was run: as §1
# [15] = biological target: T9, ETV3 (Homo sapiens, UniProt P41162-2 1-143)
# T9 sequence: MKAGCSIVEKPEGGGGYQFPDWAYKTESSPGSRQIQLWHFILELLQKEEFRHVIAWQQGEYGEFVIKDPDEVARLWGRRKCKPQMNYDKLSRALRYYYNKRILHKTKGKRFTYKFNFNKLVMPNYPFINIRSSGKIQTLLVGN
# How it was run: as §1
# Chain of SPIB (Q01892 whole entry): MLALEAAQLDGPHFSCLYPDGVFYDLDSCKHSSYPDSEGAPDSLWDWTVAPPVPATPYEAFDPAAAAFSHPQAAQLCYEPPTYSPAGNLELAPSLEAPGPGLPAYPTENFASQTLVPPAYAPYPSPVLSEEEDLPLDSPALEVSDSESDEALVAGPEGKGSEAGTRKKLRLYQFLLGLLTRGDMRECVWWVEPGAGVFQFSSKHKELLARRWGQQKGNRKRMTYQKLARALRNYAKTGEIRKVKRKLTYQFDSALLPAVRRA
# Chain of ELF4 (Q99607 whole entry): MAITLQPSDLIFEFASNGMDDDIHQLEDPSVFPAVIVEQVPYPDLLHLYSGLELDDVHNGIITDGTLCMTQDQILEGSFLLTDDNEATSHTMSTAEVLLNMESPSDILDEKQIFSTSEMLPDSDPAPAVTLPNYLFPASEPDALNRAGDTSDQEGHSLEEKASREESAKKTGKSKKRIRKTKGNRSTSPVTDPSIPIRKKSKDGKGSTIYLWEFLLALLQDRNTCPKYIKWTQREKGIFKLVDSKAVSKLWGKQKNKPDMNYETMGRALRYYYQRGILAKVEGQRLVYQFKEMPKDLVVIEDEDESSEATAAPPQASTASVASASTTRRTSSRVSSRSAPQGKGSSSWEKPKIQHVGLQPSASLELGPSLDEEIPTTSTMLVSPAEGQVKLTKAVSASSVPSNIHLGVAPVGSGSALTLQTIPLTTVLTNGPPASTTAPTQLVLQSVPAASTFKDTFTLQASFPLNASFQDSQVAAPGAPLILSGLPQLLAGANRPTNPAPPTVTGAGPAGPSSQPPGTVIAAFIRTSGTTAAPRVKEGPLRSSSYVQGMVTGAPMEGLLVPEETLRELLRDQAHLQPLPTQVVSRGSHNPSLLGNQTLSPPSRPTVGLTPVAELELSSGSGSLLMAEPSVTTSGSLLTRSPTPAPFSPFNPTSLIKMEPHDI
# Chain of ELF1 (P32519 whole entry): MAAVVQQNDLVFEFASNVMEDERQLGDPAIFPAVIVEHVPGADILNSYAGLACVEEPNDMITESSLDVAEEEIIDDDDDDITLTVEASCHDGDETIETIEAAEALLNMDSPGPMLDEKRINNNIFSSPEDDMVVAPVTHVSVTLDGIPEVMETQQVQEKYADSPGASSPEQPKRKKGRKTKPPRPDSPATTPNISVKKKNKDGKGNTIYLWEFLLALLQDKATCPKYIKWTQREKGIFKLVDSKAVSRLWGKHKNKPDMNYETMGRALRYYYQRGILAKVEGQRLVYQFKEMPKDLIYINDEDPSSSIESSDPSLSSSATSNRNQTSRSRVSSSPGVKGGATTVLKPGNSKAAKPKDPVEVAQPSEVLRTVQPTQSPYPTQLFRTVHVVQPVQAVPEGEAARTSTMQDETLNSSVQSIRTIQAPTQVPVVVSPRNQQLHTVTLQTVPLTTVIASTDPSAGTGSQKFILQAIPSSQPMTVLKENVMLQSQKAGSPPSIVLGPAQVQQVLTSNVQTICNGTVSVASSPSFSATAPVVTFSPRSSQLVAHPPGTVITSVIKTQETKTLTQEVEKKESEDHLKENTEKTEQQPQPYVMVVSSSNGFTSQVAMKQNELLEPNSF
# Chain of ETV5 (P41161 whole entry): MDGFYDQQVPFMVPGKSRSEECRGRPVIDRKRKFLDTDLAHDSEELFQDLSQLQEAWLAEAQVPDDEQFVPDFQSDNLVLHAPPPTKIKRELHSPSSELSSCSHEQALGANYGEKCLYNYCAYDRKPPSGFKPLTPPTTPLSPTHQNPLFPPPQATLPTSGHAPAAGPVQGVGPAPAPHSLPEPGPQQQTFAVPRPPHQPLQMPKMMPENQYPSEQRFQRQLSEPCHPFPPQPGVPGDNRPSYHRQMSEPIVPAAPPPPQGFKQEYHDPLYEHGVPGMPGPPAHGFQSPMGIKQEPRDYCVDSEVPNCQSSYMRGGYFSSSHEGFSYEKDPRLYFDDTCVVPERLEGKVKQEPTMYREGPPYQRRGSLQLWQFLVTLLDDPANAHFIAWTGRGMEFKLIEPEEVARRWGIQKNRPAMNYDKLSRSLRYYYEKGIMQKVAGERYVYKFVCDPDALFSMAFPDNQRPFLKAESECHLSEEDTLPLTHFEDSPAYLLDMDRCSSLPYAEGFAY
# Chain of ETV1 (P50549 whole entry): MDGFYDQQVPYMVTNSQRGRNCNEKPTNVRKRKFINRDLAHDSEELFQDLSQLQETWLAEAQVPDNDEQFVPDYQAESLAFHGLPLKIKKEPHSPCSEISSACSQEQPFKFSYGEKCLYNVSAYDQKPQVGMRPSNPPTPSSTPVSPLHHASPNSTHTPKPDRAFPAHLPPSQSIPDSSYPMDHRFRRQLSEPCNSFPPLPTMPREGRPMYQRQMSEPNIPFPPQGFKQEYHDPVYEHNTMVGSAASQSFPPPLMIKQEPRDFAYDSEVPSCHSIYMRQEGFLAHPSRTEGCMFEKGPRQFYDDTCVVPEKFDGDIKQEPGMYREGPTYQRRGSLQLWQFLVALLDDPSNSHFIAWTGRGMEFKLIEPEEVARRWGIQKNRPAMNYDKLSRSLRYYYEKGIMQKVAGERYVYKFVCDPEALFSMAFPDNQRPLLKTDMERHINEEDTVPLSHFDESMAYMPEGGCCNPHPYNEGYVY
sequence,measurement,setting,value
GTACTG,binding signal,[1],"1.02 fold enrichment (6-mer frequency, TF over GST control)"
same,binding signal,[2],"1.04 fold enrichment (6-mer frequency, TF over GST control)"
same,binding signal,[3],"1.09 fold enrichment (6-mer frequency, TF over GST control)"
same,binding signal,[4],"1.12 fold enrichment (6-mer frequency, TF over GST control)"
same,binding signal,[5],"1.06 fold enrichment (6-mer frequency, TF over GST control)"
same,binding signal,[6],"1.04 fold enrichment (6-mer frequency, TF over GST control)"
same,binding signal,[7],"1 fold enrichment (6-mer frequency, TF over GST control)"
same,binding signal,[8],"1.08 fold enrichment (6-mer frequency, TF over GST control)"
same,binding signal,[9],"1.05 fold enrichment (6-mer frequency, TF over GST control)"
same,binding signal,[10],"1.15 fold enrichment (6-mer frequency, TF over GST control)"
same,binding signal,[11],"1 fold enrichment (6-mer frequency, TF over GST control)"
same,binding signal,[12],"1.02 fold enrichment (6-mer frequency, TF over GST control)"
same,binding signal,[13],"1.02 fold enrichment (6-mer frequency, TF over GST control)"
same,binding signal,[14],"1.03 fold enrichment (6-mer frequency, TF over GST control)"
same,binding signal,[15],"1.11 fold enrichment (6-mer frequency, TF over GST control)"
